# MazEF act = increases E. coli MazEF RNase cleavage of RNA; FAM/BHQ RNA-DNA oligo cleavage fluorescence, 5 h; activation, % at 20 µM; hit rate 0.32% among 350,000; AID 504720; in the data active means activation above about 50%
# BoNT-A LC inh2 = BoNT A light chain protease inhibition; multiplex microsphere protease substrate cleavage, flow cytometry; AID 588499; inhibition, % at 10 µM; hit rate 0.17% among 360,000; further: plate controls were buffer without enzyme for full effect and enzyme alone for no effect
# Anthrax LF inh2 = inhibitors of Bacillus anthracis lethal factor protease. multiplex microsphere protease cleavage assay, LF. inhibition, % at 10 µM. hit rate 0.12% among 360,000; further: plate controls were buffer without enzyme for full effect and enzyme alone for no effect
# BoNT-F LC inh = inhibitors of Botulinum neurotoxin F light chain protease; Multiplex microsphere protease cleavage assay, flow cytometry; inhibition, % at 10 µM; hit rate 0.22% among 360,000; AID 588497; in the data active means inhibition above about 35%, passing the limit was not always enough; inconclusive means no clear call, values can overlap the other calls; further: plate controls were buffer without enzyme for full effect and enzyme alone for no effect
# Bead autofluor = compound fluorescence in toxin protease inhibitor counterscreen; hit rate 3.1% among 360,000; fluorescence intensity (concentration not given with the values); compound autofluorescence counterscreen, microsphere flow cytometry; stronger effect = higher value; AID 624483; in the data active means fluorescence intensity above about 16000; inconclusive means no clear call, values can overlap the other calls
# Active calls of the source: *; i = inactive; ? = inconclusive; / = not tested or not shown. An excerpt weighted towards active compounds, which were near 3.7% of everything screened. Unless noted, no stated cut-off is given here; in the data, active means inhibition above about 30%; inconclusive means no clear call, values can overlap the other calls; inactive means below that.
SMILES,MazEF act,BoNT-A LC inh2,Anthrax LF inh2,BoNT-F LC inh,Bead autofluor
O=C1N(CN2CCN(c3cccc(Cl)c3)CC2)c2ccccc2C12OCCCO2,1,8,-8,6,21061*
COc1ccc(CCC(=O)N2CCC3(CC2)OCCO3)cc1,4,0,-5,0,16327*
CCn1cc(/C=C/c2cc[n+](C)cc2)c2ccccc21,i,-9,4,-2,7776
Cc1cc(C(=O)NCC(c2ccco2)N(C)C)no1 (centres undefined),1,2,-4,1,19860*
CCC(=O)Nc1c(C)c(CC)nc2ccccc12,-18,-3,-8,-2,16775*
CCCn1c(SCC(=O)NCCc2ccc(OC)c(OC)c2)nc2c1c(=O)n(C)c(=O)n2C,-5,4,-2,4,18189*
CCOc1ccc(OCCC(=O)Nc2ccc(N3CCOCC3)cc2N2CCOCC2)cc1,4,0,-4,-1,3534
O=C(CN1CCOCC1)Nc1ccc(-c2nc3ccccc3[nH]2)cc1,-1,-2,0,-5,23886*
O=C(CN1C(=O)C2CCCN2c2ncc(Cl)cc21)NCc1ccc2c(c1)OCO2 (centres undefined),4,0,0,-4,3689
Cc1ccc(S(=O)(=O)NC2CCC(C(=O)O)CC2)cc1 (centres undefined),-8,-1,1,-3,17170*
Cc1ccc(NS(=O)(=O)c2ccc(CCC(=O)NC3CC3)cc2)cc1,1,1,-2,2,23092*
CCOC(=O)c1c(C)nc2c(c1-c1cc(OC)c(OC)c(OC)c1)C(=O)c1ccccc1-2,-1,?,-1,5,19026*
O=C1OC(c2cc(Br)c(O)c(Br)c2)c2ccccc21 (centres undefined),9,0,-5,2,2957
CCOC(=O)CSc1nc(C)c(C(C)=O)cc1C#N,-5,-3,-1,-2,23558*
CC(=O)NC1(C(F)(F)F)NC(=O)N(C2CCCCC2)C1=O (centres undefined),3,0,-1,3,22952*
Cc1ccc(S(=O)(=O)N2CCN(C(=O)Cn3c(=O)oc4ccccc43)CC2)c(C)c1,5,0,-11,0,3273
Cc1ccc(C(=O)Nc2c3c(nn2C(C)(C)C)CS(=O)(=O)C3)cc1C,-2,-2,-1,-2,20652*
CCOC(=O)N(C)c1c(CC)nc2c(OCc3ccccc3)cccn12,/,-1,2,-4,4500
Cc1cccc2c1NC(=O)/C2=C\C(=O)c1cccs1,8,?,-2,-5,23425*
Cc1cc(N2CCN(c3ccccc3)CC2)n2c(n1)nc1ccccc12,7,?,2,8,23762*
CCOc1ccc(C(=O)N(Cc2ccccc2)c2cccc(C)c2)cc1OC,-4,-1,-1,-5,5588
CCOc1ccc(NC(=O)CCn2ccnc2)cc1,6,0,-3,4,3549
COc1ccccc1CNC(=O)C(NC(=O)c1ccccc1C)C(C)C (centres undefined),24,-2,-10,-6,4856
COc1ccc(N2CCN(CCCn3cnc4c(SC)ncnc43)CC2)cc1,4,0,0,-5,3603
C=CCn1c(SCc2ccc(C#N)cc2)nnc1-c1cccc(OC)c1,12,0,-2,16,3591
SMILES,MazEF act,BoNT-A LC inh2,Anthrax LF inh2,BoNT-F LC inh,Bead autofluor
Cc1cccc(OCCCC(=O)NNC(=O)c2cccc(N(C)C)c2)c1,10,-1,-10,-5,3043
Cc1cc(=O)oc(C)c1C(=O)NCCc1ccccc1,-2,0,3,-5,2400
CC(=O)c1c(C)cc(C)c(CSc2nnc(-c3ccco3)o2)c1C,6,2,-4,2,19958*
Cc1cccc(NC(=O)C2CCCN2C(=O)OCC(C)C)c1 (centres undefined),6,1,-3,6,9794
CCCCCCCn1c(=N)n(CC(=O)c2ccco2)c2ccccc21,24,8,72*,i,?
Cc1ccc(-c2csc(C(O)c3ccccc3)n2)cc1C (centres undefined),/,-1,8,0,4153
CCC(C)C(NC(=O)C(Cc1ccc(O)cc1)NC(=O)OCc1ccccc1)C(=O)OC (centres undefined),/,-1,-2,-1,5604
Cc1ccccc1C(=O)NCC(=O)N1CCN(C/C=C/c2ccccc2)CC1,2,-1,-6,-1,8985
CC1(C(=O)NS(=O)(=O)C2CC2)CCN(C(=O)c2cccc(OC(F)(F)F)c2)C1 (centres undefined),/,0,-1,-4,3622
CCc1nnc(NC(=O)CSc2nnc(C)n2Cc2ccccc2)s1,7,-1,-8,-7,6940
Cn1c(CNC(=O)CNS(=O)(=O)c2ccc(Br)cc2)cc(=O)n(C)c1=O,8,0,2,-4,5314
CCNc1nc(CC)nc2c1oc1ccccc12,1,4,-10,5,21864*
C=CCC(NC(C)c1ccccc1)c1ccco1 (centres undefined),-5,0,1,-3,16630*
COc1ccc(CN2CC(C(=O)NCCc3ccccc3)CC2=O)cc1 (centres undefined),0,7,-4,10,17837*
O=C(Nc1cccc(-c2nc3ccccc3s2)c1)c1cc(-n2cnnc2)ccc1Cl,-1,0,-2,0,4151
COc1cc(-n2c(C)nc3ncn(-c4ccccc4)c3c2=O)cc(OC)c1OC,4,0,-11,1,3794
O=C(NCCCn1ccnc1)c1cc(-c2ccc3c(c2)OCO3)on1,3,0,1,-2,20683*
O=c1c(=O)n(CCO)n(CCO)c(=O)n1CCO,6,0,-4,-1,2902
Cc1c(/C=N/NC(=O)C(C)(C)Oc2ccc(Cl)cc2)cnn1C,2,-1,0,-11,11508
NC1=Nc2ccccc2Oc2ccccc21,4,?,-8,-1,16347*
CCC1(C)Cc2c(C#N)c(N)sc(=S)c2CO1 (centres undefined),5,75*,41*,24,4428
Cc1cccc(C)c1NC(=O)CSc1nnc(CCCCCNC(=O)OC(C)(C)C)o1,3,-2,-10,-6,16539*
Cc1ccc(NC(=O)N2CCN(c3ccccn3)CC2)cc1,3,1,-1,2,22825*
COc1ccc(-c2noc(CCC(=O)NCc3cccnc3)n2)cc1,-1,-1,1,-4,23172*
COC(=O)C1=C(NC(=O)c2ccccc2C)CCS1,4,-1,-3,-3,3476
Cc1cccc(C(=O)NCCN2CCCC2)c1,-2,-1,-2,0,20070*
O=C(c1cccs1)N1CCc2ccccc21,-6,1,2,1,21871*
CSCCC(c1nnnn1C1CCCC1)N1CCN(C/C=C/c2ccccc2)CC1 (centres undefined),/,-1,2,-5,5503

# Source: PubChem BioAssay (several laboratories)
